From PubChem
Compounds with a hit are over-represented: about 21% of the library has one in this group of screens.
Pf growth 48h: inhibits P. falciparum growth in the first generation, 48 h | P. falciparum luciferase growth in erythrocytes, 48 h | Potency, µM (highest dose often 28.7 µM), inactives show at the highest dose activity change, negative = inhibition, usual class: inhibitors | hit rate 5.9% among 310,000 | AID 504832; also: potency is read from the fitted curve at half-maximal effect; % is scaled to controls: 0 for no effect and ±100 for the full control effect
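Growth was read as firefly luciferase luminescence after a 48 h, 37 C, 5% CO2 exposure of compounds to reporter-bearing P. falciparum cultures (0.1% parasitemia, 2% hematocrit final) in Albumax-supplemented RPMI 1640.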
Shiga inhibitor: inhibitors of Shiga toxin in Vero cells; Vero cells, Shiga toxin protein synthesis inhibition reporter; inhibition, % at 38.7 µM; hit rate 9.2% among 290,000; AID 2315; in the data active = inhibition mostly above about 28%, no sharp cut-off; inactive = mostly below about 43%; also: 0% is about no effect
Sm TGR inh: blocks Schistosoma mansoni thioredoxin glutathione reductase; Q962Y6; purified TGR, DTNB reduction, TNB absorbance 405 nm; Potency, µM (series often up to 114 µM), without a hit: top-dose activity change, negative = inhibition, most hits filed as inhibitors; hit rate 3% among 360,000; AID 485364; also: potency is read from the fitted curve at half-maximal effect; % is scaled to controls: 0 for no effect and ±100 for the full control effect; nearly all actives have a fitted effect of over 60% in size
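TGR 20 nM + NADPH 100 uM (dispensed conc.), cpd preinc 15 min RT; start with NADPH (500 uM addition) then DTNB (15 mM addition). Kinetic TNB absorbance, 405 nm filter. Four-parameter Hill fit across titration.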
Pf growth 96h: P. falciparum growth inhibition at 96 hour, primary screen for plastid delayed-death inhibitors; P. falciparum luciferase reporter growth, 96 h; Potency, µM (doses to about 28.7 µM), for the others: top-dose activity change, negative = inhibition, usual class: inhibitors; hit rate 6.9% among 320,000; AID 504834; also: potency is read from the fitted curve at half-maximal effect; % is scaled to controls: 0 for no effect and ±100 for the full control effect
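Luminescence readout: decreased luciferase signal marks inhibited growth of reporter-expressing P. falciparum in infected red cells (2% hematocrit, 0.05% parasitemia final), exposed to compound two generations (96 h, 37 C, 5% CO2).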
NS1 inh: blocks influenza NS1 protein function; hit rate 0.4% among 270,000; Potency, µM (top dose mostly 46.1 µM), for the others: top-dose activity, positive = more growth; AID 2326; calls by dose curve; also: potency is read from the fitted curve at half-maximal effect; actives are rising curves; nearly all actives have a fitted effect of over 50% in size
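Recovery from NS1-induced slow growth read by OD600 in budding yeast switched to galactose assay medium (pH 6.0, -URA) at 1:100 dilution. Compound 23 nl per well; the matching strain lacking NS1 serves as control.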
Cycloheximide cs: counter-screen hit for Shiga toxin inhibitors, cycloheximide | cell reporter, cycloheximide protein synthesis inhibition counterscreen | max response, % | hit rate 12% among 300,000; in the data active = max response mostly above about 13%, no sharp cut-off; inactive = mostly below about 14%; also: read at 38.3 µM for the half of the compounds with a filed dose; 0% is about no effect
The depositor's hits bear a star; i = inactive; ? = inconclusive; . = no result shown; [ ] = remark or other dose. Unless noted, calls follow the shape of the dose curve; as a rule, active = well fitted curve in the direction sought with a large enough effect; inconclusive = small, poorly fitted or top-dose-only effect, or another doubt; inactive = no such curve, though single readings can be large; an effect the other way counts as inactive or inconclusive.

SMILES	Pf growth 48h	Shiga inhibitor	Sm TGR inh	Pf growth 96h	NS1 inh	Cycloheximide cs
COC(=O)c1oc2ccc(Br)cc2c1-n1cccc1	5.6%	-5.7	15.4%	?	-14.3%	-4.2
CCOc1ccc(-c2nnn(CC(=O)NCc3ccccc3)n2)cc1	31.6%	-7.6	-18.4%	54.1%	.	3.4
O=C1[O][Bi][O]c2ccccc21	4.6%	.	.	21.0%	.	.
Cc1ccc(C)c(N2CCN(C(=O)C(CC(C)C)NS(=O)(=O)c3ccc4nc(C)sc4c3)CC2)c1 (configuration not stated)	.	.	7.4%	.	.	.
Cn1c(SCc2cccc(Br)c2)nnc1-c1ccccn1	-4.4%	49.9*	0.9%	-11.6%	-40.0%	22.4*
CSc1ccc(S(=O)(=O)N2CCC(C(=O)NCc3ccccn3)CC2)cc1	-6.7%	12.1	0.3%	11.7µM*	-6.5%	-1.0
COc1ccc(NC(=S)NC(=O)Cc2ccccc2)cc1	-17.5%	.	?	3.3%	-13.0%	24.8*
CCOc1ccc(NC(=O)Cn2nc(-c3ccncc3)ccc2=O)cc1	.	.	9.1%	.	.	.
Oc1ccc(/C=C/c2nc(-c3ccccc3O)n(-c3ccccc3)n2)c(O)c1	.	.	-8.0%	.	.	.
CCOCCCNC(=O)c1cc(Sc2ccc(F)cc2)nc2ccccc12	17.3%	-2.6	-6.7%	13.1µM*	-5.5%	-1.1
Nc1c(S(=O)(=O)O)cc(Nc2cccc(S(N)(=O)=O)c2)c2c1C(=O)c1ccccc1C2=O	.	.	.	.	-5.1%	.
COc1ccc(/C=C(\NC(=O)c2ccccc2)C(=O)NCCN2CCOCC2)cc1	17.8%	-4.0	-8.2%	-5.1%	6.3%	10.2
O=C(Cn1c(=O)oc2ccc(Cl)cc21)NC1CCCCC1	-23.0%	4.0	-0.9%	9.28µM*	-1.7%	-1.6
COC(=O)Nc1ccc2c(c1)OCO2	?	27.9	-10.7%	8.6%	13.8%	12.1
O=P(O)(Cc1ccccc1)Cc1ccccc1	-15.7%	.	0.6%	?	12.1%	-0.9
CCOCC(=O)Nc1c(C(=O)OCC)oc2ccccc12	33.8%	-15.3	-7.4%	-4.7%	-12.6%	-1.6
O=C(CSc1nc2ccccc2c(=O)n1-c1ccccc1)N1CCc2ccccc2C1	?	-13.0	-6.5%	2.62µM*	-31.7%	-0.6
Cc1ccc(C(=O)c2oc3ccccc3c2N)cc1	21.8%	74.0*	-5.2%	1.2%	-7.4%	20.4*
O=C(NCC1(N2CCOCC2)CCCCC1)c1cccc(S(=O)(=O)N2CCc3ccccc3C2)c1	8.28µM*	-6.1	-1.4%	?	-3.0%	-3.2
O=C(Nc1cccc2ncccc12)c1ccc(OCc2ccccc2)cc1	-31.5%[1.15 µM]	5.3	2.4%	227.2%	9.6%	-6.3
CCCCN1C(N)=NC[C@@H]1Cc1ccc(O)cc1	10.4µM*	1.6	4.1%	4.15µM*	7.0%	-1.4
CCOC(=O)N1CCN(C(=O)c2cn(CC)c3ccc(S(=O)(=O)N4CCCCC4)cc3c2=O)CC1	-10.8%	20.5	1.3%	22.6%	.	-6.1
Cc1ccc(N2CC(C(=O)NC3CCC(C)CC3)CC2=O)cc1 (configuration not stated)	5.5%	3.3	-2.4%	?	9.4%	-2.4
CCOC(=O)/C=C1\CN(CCC(C)C)S(=O)(=O)c2ccccc21	?	-10.9	56.2µM*	14.7µM*	0.3%	-2.6
Cn1cc(C(=O)N2CCN(c3cccc(Cl)c3)CC2)c(=O)c2cc(S(=O)(=O)N3CCOCC3)ccc21	-14.4%	-3.1	-12.8%	11.7µM*	-5.0%	-1.1
SMILES	Pf growth 48h	Shiga inhibitor	Sm TGR inh	Pf growth 96h	NS1 inh	Cycloheximide cs
CSc1nc(Oc2ccccc2)c2sccc2n1	-0.5%	-2.7	0.8%	-7.1%	-14.9%	0.3
COCCCNC(=O)Cn1nc(N2CCN(c3ccccc3)CC2)ccc1=O	.	.	1.0%	.	.	.
Cc1c(NC(=O)C(C)OC(=O)c2ncc(Cl)c(Cl)c2Cl)c(=O)n(-c2ccccc2)n1C (configuration not stated)	?	.	0.5%	3.3%	.	.
CCOC(=O)c1ccc(N2CSC3=C(C#N)C(c4ccc(OC)cc4OC)CC(=O)N3C2)cc1 (configuration not stated)	.	49.4	?	?	-30.4%	-3.1
C=CCCc1ccc(C#N)c(SCc2c(C(=O)OCC)c3cc(OC(C)=O)c(Br)cc3n2C)n1	5.22µM*	-2.9	-13.3%	0.0%	1.4%	-2.7
COc1cccc(NC(=O)CN(C)C(=O)c2cn(-c3ccccc3)nc2-c2cccs2)c1	?	.	-0.7%	-25.6%	.	.
CCN(CC)C(=O)Oc1cc(COC)nc(-c2ccccc2)n1	10.4µM*	-11.6	30.7%	?	-11.1%	1.1
Cc1cc2oc(=O)cc(-c3ccccc3)c2c(C)c1-c1ccoc1	.	i	.	.	.	2.1
COc1ccc(NC(=O)C(CC(=O)O)Cc2ccccc2)cc1 (configuration not stated)	3.7%	3.3	0.7%	7.38µM*	-6.6%	-3.5
CC(C)(C)CN1C(N)=NC[C@H]1Cc1ccc(O)cc1	?	1.6	19.6%	4.65µM*	0.0%	-2.6
c1ccc(NCC2OCc3ccccc3CO2)cc1	106.5%	98.0*	-5.1%	7.2%	15.6%	43.5*
Cc1noc(C)c1C(=O)Nc1nc(C23CC4CC(CC(C4)C2)C3)cs1	11.7µM*	45.3	2.2%	0.8%	-18.4%	13.9
CSc1nc(Oc2ccc(Cl)cc2)c2sccc2n1	?	6.5	-0.2%	9.28µM*	4.5%	-2.5
CCCCN1C(N)=NC[C@H]1Cc1ccc(O)cc1	9.28µM*	-1.4	12.9%	4.65µM*	1.9%	5.5
CCN(CC)C(=O)COc1ccc(/C=C(\C#N)S(=O)(=O)c2ccccc2)cc1OC	0.7%	-13.7	5.4%	9.28µM*	3.3%	-3.9
Cc1ccc(COc2ccc3c(c2)OCO3)cc1	198.1%	96.6*	9.1%	156.3%	-9.8%	30.7*
O=C(Nc1ccc(S(=O)(=O)Nc2ncccn2)cc1)c1cccc(S(=O)(=O)N2CCOCC2)c1	2.1%	-4.2	4.1%	32.5%	1.4%	8.7
C/C(=C\c1ccc(N)cc1)c1nc2ccccc2[nH]1	8.5%	61.0*	9.9%	-2.9%	-1.2%	49.3*
